Measurements reported in PubChem BioAssay (NCI).
This is part of a sample that, as a whole, favours compounds with a hit. Of some 83,000 tested, about 20% had one in any assay.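 Activity criterion: percent growth below 10, measured after cells in 96-well plates were exposed to a single compound concentration for 48 hours.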 Active and inactive are the calls of the source.

How the values were obtained:
Test in all cases: NCI-60 one-dose screen, 48 h (100 = growth as untreated, 0 = no growth, -100 = all killed)
Details in all cases: 10 µM unless noted
HCT-15 colon = test system: HCT-15 colon
HT29 colon = test system: HT29 colon
SNB-75 CNS = test system: SNB-75 CNS
SNB-19 CNS = test system: SNB-19 CNS
U251 CNS = test system: U251 CNS
PC-3 prostate = test system: PC-3 prostate
SK-MEL-5 melanoma = test system: SK-MEL-5 melanoma
UACC-62 melanoma = test system: UACC-62 melanoma
LOX IMVI melanoma = test system: LOX IMVI melanoma
SK-MEL-28 melanoma = test system: SK-MEL-28 melanoma
SK-MEL-2 melanoma = test system: SK-MEL-2 melanoma
EKVX NSCLC = test system: EKVX NSCLC
SN12C renal = test system: SN12C renal
UO-31 renal = test system: UO-31 renal
TK-10 renal = test system: TK-10 renal
ACHN renal = test system: ACHN renal
CAKI-1 renal = test system: CAKI-1 renal
A498 renal = test system: A498 renal
CCRF-CEM leukemia = test system: CCRF-CEM leukemia
MOLT-4 leukemia = test system: MOLT-4 leukemia

Measured: growth

O=C1C(Cl)=C(Nc2ccccc2)C(=O)c2ccccc21
inactive: SNB-75 CNS 97.8% | SNB-19 CNS 54.2% | PC-3 prostate 39.7% | TK-10 renal 172% | A498 renal 46.9%
active: HCT-15 colon -78.2% | HT29 colon -75.1% | U251 CNS -41.8% | SK-MEL-5 melanoma -85.3% | UACC-62 melanoma -49.8% | LOX IMVI melanoma -85.5% | SK-MEL-28 melanoma -91.9% | SK-MEL-2 melanoma -65.9% | EKVX NSCLC -91.9% | SN12C renal -73.5% | UO-31 renal -42.5% | ACHN renal -86.5% | CAKI-1 renal -83.6% | CCRF-CEM leukemia -10.5% | MOLT-4 leukemia -20.1%

C#Cc1cccc(Nc2ncnc3cc(NC(=O)CCl)ccc23)c1
active: HCT-15 colon -67.7% | HT29 colon -65.5% | SNB-75 CNS -97.2% | SNB-19 CNS -70.8% | U251 CNS -88.1% | PC-3 prostate -64.9% | SK-MEL-5 melanoma -93.9% | UACC-62 melanoma -68.6% | LOX IMVI melanoma -62.7% | SK-MEL-28 melanoma -45.1% | SK-MEL-2 melanoma -61.5% | EKVX NSCLC -45.5% | SN12C renal -78.1% | UO-31 renal -91.5% | TK-10 renal -91.5% | ACHN renal -95.9% | CAKI-1 renal -82.4% | CCRF-CEM leukemia -19.4% | MOLT-4 leukemia -16.4%
inactive: A498 renal 20.5%

NS(=O)(=O)c1ccc(C(=O)NN2C(=O)c3ccccc3C2=O)cc1
inactive: HCT-15 colon 107% | HT29 colon 111% | SNB-75 CNS 74.8% | SNB-19 CNS 102% | U251 CNS 106% | PC-3 prostate 105% | SK-MEL-5 melanoma 103% | UACC-62 melanoma 102% | LOX IMVI melanoma 103% | SK-MEL-28 melanoma 113% | SK-MEL-2 melanoma 116% | EKVX NSCLC 105% | SN12C renal 104% | UO-31 renal 89.9% | TK-10 renal 103% | ACHN renal 112% | CAKI-1 renal 94% | A498 renal 73.3% | CCRF-CEM leukemia 107% | MOLT-4 leukemia 107%

CCCN(CCSSCCNc1nc(N(C)O)nc(N(C)O)n1)c1nc(N(C)O)nc(N(C)O)n1
active: CCRF-CEM leukemia 9.07%
inactive: HCT-15 colon 69.3% | HT29 colon 78.4% | SNB-75 CNS 73.8% | SNB-19 CNS 44.7% | U251 CNS 32.8% | PC-3 prostate 67.9% | SK-MEL-5 melanoma 80.9% | UACC-62 melanoma 81.3% | LOX IMVI melanoma 70.7% | SK-MEL-28 melanoma 67.1% | SK-MEL-2 melanoma 69.8% | EKVX NSCLC 54.3% | SN12C renal 69.7% | UO-31 renal 52.3% | TK-10 renal 71% | ACHN renal 45.3% | CAKI-1 renal 31.9% | A498 renal 64.4% | MOLT-4 leukemia 47.3%

CCNC(=O)N1CCc2c(Br)c3c(c(OC)c2C1Cc1ccc(OC)cc1)OCO3 (stereo not given)
inactive: HCT-15 colon 24.6% | HT29 colon 14.4% | SNB-19 CNS 49.7% | U251 CNS 32.3% | PC-3 prostate 27.9% | SK-MEL-5 melanoma 28.9% | UACC-62 melanoma 20.7% | LOX IMVI melanoma 32.6% | SK-MEL-28 melanoma 55.9% | SK-MEL-2 melanoma 15.4% | EKVX NSCLC 54.4% | SN12C renal 49.9% | UO-31 renal 40.2% | TK-10 renal 65.6% | ACHN renal 33.6% | CAKI-1 renal 18.6% | CCRF-CEM leukemia 31.5% | MOLT-4 leukemia 23.6%
active: SNB-75 CNS -7.7% | A498 renal -12.4%

CNC(=O)c1cc(Oc2ccc3c(c2)sc2nc(-c4ccc(NC(=O)[C@@H](NC(=O)OC)C(C)C)cc4)cn23)ccn1
inactive: HCT-15 colon 73.2% | HT29 colon 72.1% | SNB-75 CNS 99.5% | SNB-19 CNS 91.1% | U251 CNS 81.6% | PC-3 prostate 40.2% | UACC-62 melanoma 42.9% | LOX IMVI melanoma 67.2% | SK-MEL-28 melanoma 75.7% | SK-MEL-2 melanoma 59.6% | EKVX NSCLC 66.3% | SN12C renal 72.2% | UO-31 renal 52.5% | TK-10 renal 85.4% | ACHN renal 83.3% | CAKI-1 renal 77.1% | A498 renal 68.5% | CCRF-CEM leukemia 23.5% | MOLT-4 leukemia 23.8%
active: SK-MEL-5 melanoma 5.33%
